Compound activity deposited in PubChem by National Center for Advancing Translational Sciences (NCATS).
This excerpt belongs to a sample that is enriched for hits.
AmpC no deterg – blocks E. coli AmpC beta-lactamase in detergent-free assay; Potency, µM (highest dose often 57.1 µM), for the others: at the highest dose activity change, negative = inhibition, actives largely listed as inhibitors; AmpC nitrocefin hydrolysis, absorbance 480 nm, 0.0001% Triton; AID 485341; 330,000 compounds, 0.52% hits;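 further: potency means the concentration at half of the fitted maximal effect; plate controls were no compound for no effect and no enzyme for full effect; nearly all actives have a fitted effect of over 20% in size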
Target sequence (P00811 whole entry, looked up): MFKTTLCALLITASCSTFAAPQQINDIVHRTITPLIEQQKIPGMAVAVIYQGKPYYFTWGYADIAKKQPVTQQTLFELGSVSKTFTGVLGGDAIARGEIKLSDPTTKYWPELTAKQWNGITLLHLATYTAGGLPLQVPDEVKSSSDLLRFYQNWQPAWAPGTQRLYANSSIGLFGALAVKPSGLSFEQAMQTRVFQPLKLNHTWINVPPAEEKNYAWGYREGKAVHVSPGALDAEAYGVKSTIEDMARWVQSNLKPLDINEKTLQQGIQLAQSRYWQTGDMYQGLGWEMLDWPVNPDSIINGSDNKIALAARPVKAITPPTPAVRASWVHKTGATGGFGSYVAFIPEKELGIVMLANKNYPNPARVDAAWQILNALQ
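AmpC (5.3 nM in the dispensed reagent) in 20 mM phosphate pH 7.0 with 0.01% (detergent screen) or 0.0001% Triton X-100 was preincubated with compounds for 15 min at room temperature. Nitrocefin was then added from an 800 uM solution, and hydrolysis was followed at 480 nm.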
AmpC detergent – AmpC beta-lactamase inhibition with detergent present; AID 485294; 370,000 compounds, 0.041% hits; Potency, µM (top dose mostly 114 µM), for inactives: at the highest dose activity change, negative = inhibition, actives largely listed as inhibitors; AmpC hydrolysis of nitrocefin, absorbance 480 nm, 0.01% Triton; P00811;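 further: potency means the concentration at half of the fitted maximal effect; 0% = no-compound wells and -100% = no-enzyme wells; nearly all actives have a fitted effect of over 25% in size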
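AmpC (5.3 nM in the dispensed reagent) in 20 mM phosphate pH 7.0 with 0.01% (detergent screen) or 0.0001% Triton X-100 was preincubated with compounds for 15 min at room temperature. Nitrocefin was then added from an 800 uM solution, and hydrolysis was followed at 480 nm.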
NS1 inh – blocks influenza NS1 protein function. 270,000 compounds, 0.4% hits. Potency, µM (titrated, usually from 46.1 µM), inactives show top-dose activity, positive = more growth; calls by dose curve; further: potency means the concentration at half of the fitted maximal effect; actives are rising curves; nearly all actives have a fitted effect of over 50% in size
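OD600 was taken as the measure of yeast growth restored by compound in an NS1-expressing S. cerevisiae strain. Cells had been washed out of glucose medium and diluted 1:100 into galactose -URA medium, pH 6.0.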
Cycloheximide cs – counter-screen hit for Shiga toxin inhibitors, cycloheximide; cell reporter, cycloheximide protein synthesis inhibition counterscreen; max response, %; 300,000 compounds, 12% hits; AID 2314; in the data active means max response mostly above about 13%, no sharp cut-off; inactive means mostly below about 14%; further: read at 38.3 µM for the half of the compounds with a filed dose; 0% is about no effect
Shiga toxin inh – inhibitors of Shiga toxin in Vero cells; Vero cells, Shiga toxin protein synthesis inhibition reporter; inhibition, % at 38.7 µM; 290,000 compounds, 9.2% hits; AID 2315; in the data active means inhibition mostly above about 28%, no sharp cut-off; inactive means mostly below about 43%; further: 0% is about no effect
* hit, by the source's call; i = inactive; ? = inconclusive; . = no result shown; [ ] = remark or other dose. Unless noted, the call rests on the fitted dose curve; in most records, active means well fitted curve in the direction sought with a large enough effect; inconclusive means small, poorly fitted or top-dose-only effect, or another doubt; inactive means no such curve, though single readings can be large; an effect the other way counts as inactive or inconclusive.

SMILES	AmpC no deterg	AmpC detergent	NS1 inh	Cycloheximide cs	Shiga toxin inh
Cc1ccc2c(CN3CCN(C(=O)c4ccc(F)cc4)CC3)cc(=O)oc2c1	.	13%	.	.	.
C(=N\NC1=Nc2cccc3cccc1c23)/c1ccccn1	-17%[11.4 µM]	?	.	53*	97*
Nc1nc(Cl)nc2ncn(Cc3ccccc3)c12	-21%	-11%	-15%	-3	-30
COC(=O)Nc1nnc(/C=C/c2ccccc2)s1	-29%	-3%	8%	12	49*
COC(=O)N/N=C/c1cc(Cl)c(OCc2ccccc2F)c(OC)c1	51%	-1%	-17%	24	31
COc1ccc(NC(=O)c2cc(S(=O)(=O)Nc3ccc(OC)cc3)cs2)cc1	11µM*	-5%	-8%	7	15
C[N+]1(CC(=O)Nc2ccccc2Cl)CCN(C(=O)c2cccs2)CC1	-7%	-13%	-9%	-1	30
O=C(N/N=C/c1ccc(N2CCOCC2)o1)c1cccc(F)c1	-2%	5%	5%	34*	85*
O=[N+]([O-])c1ccc2nc(/C=C/c3ccc(Cl)cc3)[nH]c2c1	?	0%	-110%	60*	153*
COc1ccc(C(=O)c2sc(Nc3ccccc3)nc2N)cc1	-57%	0%	19%	41*	28
O=C(Nc1ccc(C(=O)N2CCCCC2)cc1)c1cccs1	-4%	?	4%	19*	68*
Cc1cccnc1Nc1nc(-c2ccccc2)cs1	-19%	6%	-89%	67*	104*
COc1ccc(C(=O)/C=C/c2ccccc2F)c(OC(=O)c2ccc([N+](=O)[O-])cc2)c1	-37%	?	6%	49*	60
Nc1nccc(/C=C/c2c(Cl)cccc2Cl)n1	-14%	-14%	-4%	22	22
O=C(N/N=C\c1c(O)ccc2ccccc12)c1ccc(S(=O)(=O)N2CCCCC2)cc1	-27%	-16%	25%	-2	-16
COc1ccc(-c2csc3nc(-c4ccccc4C)oc(=O)c23)cc1OC	.	5%	.	.	.
O=C(Nc1ccc(NC(=O)C2CC2)cc1)c1ccco1	-9%	-1%	-2%	43*	63*
Cc1cccc(C)c1NC(=O)CNC(=O)C1CC(=O)N(Cc2ccccc2)C1 (stereo unspecified)	-7%	-13%	.	.	.
CC(C)(C)C(=O)Nc1ccc(C(=O)NNC(=O)Cc2ccccc2)cc1	-25%	-7%	-10%	15*	12
CCOC(=O)Cc1csc(NC(=O)Nc2ccc(F)cc2)n1	-28%	-5%	-1%	12*	14
Cc1nc(NCc2cccnc2)c2c3c(sc2n1)CCCC3	23%	10%	-37%	-3	-17
COc1cc(-c2n[nH]c(=S)n2-c2cc(C(F)(F)F)ccc2Cl)cc(OC)c1OC	-26%	-4%	16%	-2	-13
Cc1cc2oc(=O)cc(-c3ccccc3)c2c(C)c1-c1ccc(CO)cc1	-20%	.	.	5	i
CC(C)NC(=O)c1cc2c(Cl)nc3ccccc3c2s1	.	2%	.	.	.
CCCSc1nc2sc3c(c2c(=O)n1-c1ccc(C)cc1)CCCC3	.	16%	.	.	.
SMILES	AmpC no deterg	AmpC detergent	NS1 inh	Cycloheximide cs	Shiga toxin inh
COCc1cc(C)nc2sc3c(=O)n(-c4cc(C)ccc4C)nnc3c12	.	21%	.	.	.
COc1cc(OC)cc(-c2nc(-c3ccc4c(c3)[nH]c(=O)n4C)no2)c1	.	1%	.	.	.
Cc1cccc(CCn2c(=O)c3ccccc3n(Cc3ccccc3C)c2=O)c1	.	12%	.	.	.
c1ccc(Sc2ncnc3c2oc2ccccc23)nc1	-1%	10%	-53%	64*	115*
Cc1ccc2ncc3c(-c4ccc(F)cc4)nn(-c4cccc(F)c4)c3c2c1	.	-3%	.	.	.
Cn1c(=O)n(CCOc2ccc([N+](=O)[O-])cc2)c2ccccc21	38%	-3%	-5%	26*	67*
Cc1ccnc(SCC(=O)c2ccc(Br)cc2)c1C#N	-31%	-12%	1%	84*	96*
CSCCC(NC(=O)COc1ccccc1)C(=O)N(C)Cc1ccc(Cl)cc1Cl (stereo unspecified)	51%	?	.	.	.
CC(C)COc1ccc(C(=O)Nc2ccc([N+](=O)[O-])cc2)cc1	-26%	2%	-2%	30*	51*
O=C(NC(=S)NCc1cccnc1)c1cc2ccccc2o1	-9%	-1%	.	30*	30
O=C(CSc1ncn[nH]1)c1ccco1	-10%	?	11%	-4	-7
COc1ccc(-c2nnc(SCC(=O)NCc3cccs3)n2C(C)C)cc1	-13%	-1%	-5%	-2	-2
CC(=O)c1ccc(-c2ccc(C(=O)NC3CCCCCC3)o2)cc1	-22%[11.4 µM]	?	.	28*	41*
O=C(Nc1ccc(C(=O)N2CCCC2)cc1)c1ccccc1Br	-1%	-11%	1%	11*	35
Nc1n[nH]c(N)c1N=Nc1ccc(Cl)cc1Cl	-20%	-2%	-4%	52*	38*
CSCCC(N=C(NS(=O)(=O)c1ccc(Br)cc1)c1ccccc1)C(=O)O (stereo unspecified)	-19%	?	.	6	-9
Cc1onc(-c2ccccc2)c1C(=O)Nc1cccc(C#N)c1	11µM*	3%	-20%	-4	-11
Cc1ccc2c(=O)cc(C(=O)Nc3sc4c(c3C(=O)NCC3CCCO3)CCC4)oc2c1 (stereo unspecified)	.	17%	.	.	.
Cc1nc(NC(=O)Nc2ccc(Cl)cc2)sc1C	-26%	-13%	.	27*	41*
COC(=O)[C@@H]1CC2=CC(=O)CC[C@]2(C)[C@@]23O[C@@H]2C[C@@]2(C)[C@H](CC[C@@]24CCC(=O)O4)[C@@H]13	.	.	.	-4	-8
CC(C)CC(NC(=O)C1CCCCC1)C(=O)Nc1cccc(C(F)(F)F)c1 (stereo unspecified)	.	3%	.	.	.
CSc1ccc(CNc2ccc(C)c(C)c2)cc1	-56%	-2%	1%	25*	79*
O=C(CN1CC(=O)Nc2ccccc21)Nc1ccc(F)c(F)c1	-37%	1%	.	30*	75*
O=C(NC1CCCCC1)c1cc2nc3c(c(C(F)(F)F)n2n1)CCCC3	140%	?	-12%	45*	79*
CCOc1ccc(S(=O)(=O)N2CCCC(C(=O)NCCN3CCOCC3)C2)cc1Cl (stereo unspecified)	104%	0%	9%	-5	-7
SMILES	AmpC no deterg	AmpC detergent	NS1 inh	Cycloheximide cs	Shiga toxin inh
Cc1ccccc1-c1cc2nc(C)c(C)c(=O)n2[nH]1	-11%	-7%	4%	23*	36*
CNC(=S)Nc1cccc(C(C)=O)c1	-9%	-12%	.	2	15
Cc1ccn2cc(-c3ccc(Br)cc3)nc2c1	-20%	-5%	-59%	38*	22*
CC1CCC(NC(=O)CCCn2sc3ccccc3c2=O)CC1 (stereo unspecified)	13%	-2%	-10%	22*	11
Fc1cccc(/C=N/NC(=S)Nc2ccccc2Cl)c1	-20%	-8%	10%	36*	31
COc1ccc(C(=O)/C=C/Nc2ccc([N+](=O)[O-])cc2C)c(OC)c1	1.3µM*	1%	-2%	2	4
CN(Cc1nc(-c2cnccn2)no1)Cc1cccc2ccccc12	12%	-3%	-8%	1	-12
Cc1c(C)n2c(SCC(=O)N3CCN(c4ccccc4)CC3)nnc2[nH]c1=O	-18%	-5%	.	.	.
